POLB inh: blocks human DNA polymerase beta activity; P06746; Potency, µM (top dose mostly 114 µM), for inactives: top-dose activity change, negative = inhibition, hits mostly inhibitors; Pol beta primer extension/strand displacement, fluorescence kinetic; hit rate 1.3% among 340,000; further: potency means the concentration at half of the fitted maximal effect; on the % scale 0 is the no-effect control and ±100 the full control effect
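Enzyme-only controls used 10 nM Pol beta; buffer lacking enzyme served as negative control. Compound preincubated 15 min, then 50 nM substrate added; 0 and 10 min reads at room temperature.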
PI5P4Ka inh: blocks human PI5P4K alpha kinase activity; PI5P4Kalpha enzyme, ADP-Glo luminescence, 60 min; active compounds read low; max response, %; hit rate 1.2% among 330,000; active means max response of -50% or lower; inconclusive means between -30% and -50%; inactive means -30% or higher; further: value at the top dose of about 77 µM; on the % scale 0 is the no-effect control and ±100 the full control effect
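Reactions run in 0.038 M HEPES pH 7.4, 0.28 mM EGTA, 0.1% CHAPS and 5% DMSO, with PI5P4Kalpha, substrate, compound and 5 microM ATP final, one hour at room temperature. Readout is ADP-Glo luminescence.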
Pol iota inh: inhibitors of human DNA polymerase iota. Q9UNA4. Pol iota fluorescent replication assay, 10 min. Potency, µM (top dose mostly 115 µM), for inactives: at the highest dose activity, negative = inhibition, most hits filed as inhibitors. hit rate 1% among 390,000. AID 588590; further: potency means the concentration at half of the fitted maximal effect
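Pol iota at 10 nM preincubated 15 min with compounds at room temperature; reaction started with fluorescent substrate, 50 nM final. Fluorescence read kinetically at 0 and 10 min; buffer-only wells as negative control.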
WRN inhibitor: inhibitors of human WRN helicase; Q14191; WRN helicase unwinding, fluorescent forked duplex, kinetic; Potency, µM (series often up to 114 µM), for the others: top-dose activity change, negative = inhibition, most hits filed as inhibitors; hit rate 0.46% among 360,000; further: potency means the concentration at half of the fitted maximal effect; on the % scale 0 is the no-effect control and ±100 the full control effect; nearly all actives have a fitted effect of over 55% in size
Target sequence (Q14191 whole entry, looked up): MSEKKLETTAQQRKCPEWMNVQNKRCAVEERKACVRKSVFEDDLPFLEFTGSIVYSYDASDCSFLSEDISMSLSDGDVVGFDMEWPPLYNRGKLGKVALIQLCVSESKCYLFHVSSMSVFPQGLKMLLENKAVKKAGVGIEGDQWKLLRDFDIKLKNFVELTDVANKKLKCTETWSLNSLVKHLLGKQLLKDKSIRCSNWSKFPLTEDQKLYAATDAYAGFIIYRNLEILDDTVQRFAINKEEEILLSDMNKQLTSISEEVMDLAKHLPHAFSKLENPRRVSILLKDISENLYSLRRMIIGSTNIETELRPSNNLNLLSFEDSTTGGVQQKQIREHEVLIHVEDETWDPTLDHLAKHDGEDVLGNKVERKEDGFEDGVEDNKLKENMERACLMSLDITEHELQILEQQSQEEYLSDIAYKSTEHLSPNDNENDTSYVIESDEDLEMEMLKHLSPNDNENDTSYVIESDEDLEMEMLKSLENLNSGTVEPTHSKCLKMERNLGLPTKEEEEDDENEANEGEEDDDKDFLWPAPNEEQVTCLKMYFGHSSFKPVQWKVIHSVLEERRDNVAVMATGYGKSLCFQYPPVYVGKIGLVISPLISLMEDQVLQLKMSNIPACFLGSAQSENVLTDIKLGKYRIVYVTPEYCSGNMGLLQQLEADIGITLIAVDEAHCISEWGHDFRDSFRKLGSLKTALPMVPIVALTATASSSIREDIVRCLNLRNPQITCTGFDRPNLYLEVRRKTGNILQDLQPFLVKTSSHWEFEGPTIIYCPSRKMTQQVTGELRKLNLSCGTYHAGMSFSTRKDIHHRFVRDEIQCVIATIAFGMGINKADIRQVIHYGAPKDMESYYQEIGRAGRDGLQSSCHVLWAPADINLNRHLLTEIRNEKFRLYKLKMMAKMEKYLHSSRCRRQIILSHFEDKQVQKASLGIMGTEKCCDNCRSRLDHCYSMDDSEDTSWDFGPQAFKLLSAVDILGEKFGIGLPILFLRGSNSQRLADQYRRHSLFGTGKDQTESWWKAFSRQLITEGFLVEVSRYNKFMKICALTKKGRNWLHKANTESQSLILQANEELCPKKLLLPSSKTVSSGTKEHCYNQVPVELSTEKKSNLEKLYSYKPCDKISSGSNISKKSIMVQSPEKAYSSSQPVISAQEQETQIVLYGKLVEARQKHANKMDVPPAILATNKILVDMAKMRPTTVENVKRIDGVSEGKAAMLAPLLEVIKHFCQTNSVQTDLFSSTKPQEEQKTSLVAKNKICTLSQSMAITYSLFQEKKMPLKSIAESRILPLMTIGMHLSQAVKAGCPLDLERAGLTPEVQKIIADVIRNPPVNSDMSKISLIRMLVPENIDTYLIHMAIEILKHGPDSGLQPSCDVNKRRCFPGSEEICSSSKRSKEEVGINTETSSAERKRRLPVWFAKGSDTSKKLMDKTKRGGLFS
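Screening of the MLSMR collection measured strand separation of a quenched forked DNA duplex (100 nM) by 20 nM WRN with 2 mM ATP, all final. Compounds were preincubated with enzyme 15 min at room temperature.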
Pol kappa inh: blocks human DNA polymerase kappa activity. purified Pol kappa, fluorescent DNA synthesis assay, 10 min. Q9UBT6. Potency, µM (doses to about 107 µM), without a hit: at the highest dose activity, negative = inhibition, most hits filed as inhibitors. hit rate 0.53% among 400,000; further: potency means the concentration at half of the fitted maximal effect; on the % scale 0 is the no-effect control and ±100 the full control effect
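10 nM Pol kappa preincubated 15 min at room temperature with compounds, then reaction started with substrate at 50 nM final. Fluorescence read kinetically at 0 and 10 min; buffer-only wells served as negative control.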
POLH inh: DNA polymerase eta (human) inhibition; Q9Y253; recombinant Pol eta, fluorescent DNA replication assay; Potency, µM (doses to about 114 µM), for the others: at the highest dose activity change, negative = inhibition, usual class: inhibitors; hit rate 1.2% among 390,000; further: potency means the concentration at half of the fitted maximal effect; on the % scale 0 is the no-effect control and ±100 the full control effect
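Pol eta (10 nM) was preincubated with compounds for 15 min at room temperature, after which fluorescent replication substrate (50 nM final) was added to start the reaction. Fluorescence was read kinetically at 0 and 10 min.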
ADP-Glo interf: ADP-Glo luciferase interference, PI5P4K counter-screen; shares compounds with PI5P4Ka inh; ADP-Glo detection counter-screen, luciferase luminescence, no enzyme; Potency, µM (highest dose often 76.9 µM), for the others: at the top dose activity change, negative = inhibition, actives largely listed as inhibitors; 1,100 tested, under 10 active
The depositor's hits bear a star; ? = inconclusive; . = no result shown; [ ] = remark or other dose. Most compounds without a hit are left out; they make up all but 2.8% or so of the library. Unless noted, the call rests on the fitted dose curve; in most records, active means well fitted curve in the direction sought with a large enough effect; inconclusive means small, poorly fitted or top-dose-only effect, or another doubt; inactive means no such curve, though single readings can be large; an effect the other way counts as inactive or inconclusive.

SMILES | POLB inh | PI5P4Ka inh | Pol iota inh | WRN inhibitor | Pol kappa inh | POLH inh | ADP-Glo interf
CCCC(NC(C)C(=O)N1C(C(=O)O)CC2CCCCC21)C(=O)OCC (stereo unspecified) | . | . | . | . | -3.8%[60.1 µM] | . | .
CCN(CC(=O)Nc1c(F)cccc1F)C(=O)CCN1C(=O)c2cccc([N+](=O)[O-])c2C1=O | . | -15.3 | 12.8% | 3.6% | -1.7% | -16.2% | .
CN(C)c1cccc(C(=O)N2CCCC(CCC(=O)NCc3ccccc3F)C2)c1 (stereo unspecified) | 1.9% | 0.2 | 2.6% | -0.9% | -3.8% | -6.2% | .
COc1ccc(Cl)cc1S(=O)(=O)NCCCn1ccnc1 | 2.1% | -23.4 | ? | -14.3% | ? | 9.2% | -1.5%
O=C(OCc1nnc(-c2ccccc2)o1)c1ccc(S(=O)(=O)NCc2ccco2)cc1 | 3.55µM* | -54.4* | ? | -22.8% | ? | 22.4µM* | -2.6%
CSc1ncccc1C(=O)Nc1ccc(OC(F)(F)F)cc1 | -2.5% | -58.3* | 42.2% | 0.7% | -14.4% | -1.8% | 2.0%
O=C(Nc1ccsc1C(=O)O)c1cccc(C(F)(F)F)c1 | 8.8% | -58.4* | -5.4% | -6.1% | -3.6% | 6.0% | 1.8%
Cc1nc(NCc2ccco2)c(C#N)c2c1COC(C)(C)C2 | 1.1% | -0.6 | ? | -6.5% | -3.4% | 7.8% | .
CS(=O)(=O)Nc1ccc(C2=NN(C(=O)c3ccco3)C(c3ccc(F)cc3)C2)cc1 (stereo unspecified) | -7.9% | -55.9* | -29.5% | -23.4% | -5.1% | -12.0% | -4.8%
Cc1ccc(/C(N)=N/OC(=O)c2cccs2)cc1 | -14.0% | 6.4 | 13.3% | 2.6% | -6.1% | -13.9% | .
O=C(NC(=S)Nc1ccc2c(c1)OCCO2)c1ccccc1F | 11.3% | 4.1 | -11.7% | -0.3% | 2.7% | -13.3% | .
CCCCCC[N+](C)(C)CCSSCC[N+](C)(C)CCCCCC | -2.1% | -3.4 | -2.7% | 17.8% | 17.7% | 2.7% | .
O=C(Nc1cccc2cccnc12)c1csc(COCCO)n1 | . | -27.7 | . | 0.1% | . | . | -6.6%
CN1CCN(S(=O)(=O)c2ccc(N3CCc4ccccc4C3)nc2)CC1 | 0.9% | -69.5* | 21.4% | -21.3% | -8.0% | -2.7% | -5.8%
COCCNC(=O)c1cc(-c2ccccc2)sc1N | . | -63.0* | . | -0.3% | . | . | -5.1%
N#Cc1c(-c2ccc(Cl)cc2Cl)nc2n(c1=O)CCS2 | ? | -54.2* | ? | -14.5% | -16.1% | ? | 1.8%
O=C(O)c1cccc(NC(=O)c2cn(-c3ccccc3)nc2-c2cc3ccccc3o2)c1 | ? | -52.6* | ? | -23.6%[57.1 µM] | -27.5% | ? | -7.8%
NC(=O)c1ccsc1NC(=O)COC(=O)c1ccccc1F | . | -54.3* | 79.4µM* | 5.6% | -2.7% | -6.7% | -10.4%
CC(=O)Nc1cc(-c2ccc(CO)cc2)cn2c(-c3ccc(F)c(Cl)c3)cnc12 | . | -54.2* | . | -3.9%[57.1 µM] | . | . | 1.5%
CC(=O)c1ccc(NS(=O)(=O)c2ccc3ccccc3c2)cc1 | 2.0% | 1.2 | 17.9% | -5.2% | -2.0% | -15.8% | .
CCOc1ccccc1N1CSC2=C(C#N)C(c3c(OC)ccc4ccccc34)CC(=O)N2C1 (stereo unspecified) | -15.8% | -84.8* | -4.7% | 9.2% | ? | -17.8% | -5.2%
O=C(c1ccc2c(c1)N(Cc1cccc(Cl)c1)C(=O)c1ccccc1S2=O)N1CCN(c2cccc(C(F)(F)F)c2)CC1 (stereo unspecified) | 0.4% | . | 3.0% | . | -12.3%[60.1 µM] | -15.8% | .
COC(=O)C1=C2SC(C)C(=O)N2C(N)=C(C#N)C1c1cc(OC)c(OC)c(OC)c1 (stereo unspecified) | 13.2% | ? | -9.3% | -0.8% | -7.3% | -16.3% | .
CCCc1cc(-c2n[nH]c(C)c2-c2ccc(C(=O)OCC)o2)c(O)cc1O | ? | . | 22.6% | -1.2% | -6.2% | -15.1% | .
Cc1nnc(SCC(=O)Nc2sc3c(c2C(N)=O)CCC(C)C3)[nH]c1=O (stereo unspecified) | . | -53.6* | 7.2% | -0.6% | -13.0% | -14.2% | -8.0%
SMILES | POLB inh | PI5P4Ka inh | Pol iota inh | WRN inhibitor | Pol kappa inh | POLH inh | ADP-Glo interf
CCC(C(=O)OCC(=O)N(CCOC)c1c(N)n(Cc2ccccc2)c(=O)[nH]c1=O)c1ccccc1 (stereo unspecified) | 14.8% | 1.5 | 26.3% | -16.7% | -24.9% | -11.3% | .
CC(CCc1ccccc1)NC(=O)Cn1cccc1C(=O)c1ccccc1 (stereo unspecified) | 94.2% | 2.5 | 16.7% | -1.8% | -0.6% | -25.4% | .
CCc1nc2ccc(C(=O)N3CCN(C(=O)c4ccco4)CC3)cn2c1N(C)C(=O)c1cccc(OC)c1 | . | -7.7 | . | -0.6% | . | . | .
O=C(CSCC(=O)c1ccc([N+](=O)[O-])cc1)c1ccc([N+](=O)[O-])cc1 | . | ? | . | -9.2% | . | . | .
COc1ccc2nc(SCC(=O)N3CCN(c4ccc(F)cc4)CC3)c(C#N)cc2c1 | ? | -50.2* | ? | -21.1% | -7.8% | -9.1% | 5.6%
COC(=O)c1cccc(N/C=C(\[N+](=O)[O-])S(=O)(=O)c2ccccc2)c1 | 8.3% | -6.0 | 115.4% | 0.0% | -9.1% | -8.9% | .
CCOCCCNc1nc2c(C)cccn2c(=O)c1/C=C1\SC(=S)N(CC(C)C)C1=O | -10.3% | . | 18.7% | -8.6% | -19.1% | -5.7% | .
CCOC(=O)C1(CCCc2ccccc2)CCN(C(=O)c2cnn(CC)c2)CC1 | 3.5% | -4.0 | -0.9% | 1.2% | 1.8% | -9.3% | .
CCCC(=O)c1ccc(OCc2cn(CC(=O)c3ccc(O)cc3)nn2)cc1 | . | -7.6 | ? | -4.9% | 20.9% | -3.1% | .
O=C(OCc1nnc(-c2ccccc2)o1)c1ccc2ccccc2n1 | 0.8% | -66.2* | -12.2% | -1.5% | 8.6% | -11.7% | -6.0%
CC(=O)Nc1ccc(NC(=O)COC(=O)c2ccc(S(=O)(=O)NCc3ccco3)cc2)cc1 | . | -2.0 | -17.2% | 1.8% | -11.9% | -6.9% | .
COCc1c(C(=O)N2CCc3ccccc32)oc2ccccc12 | -11.4% | -77.4* | 79.4µM* | -1.5%[11.6 µM] | ? | -98.1% | 0.0%
COc1ccc(OC)c2c(=O)cc(C(=O)O)[nH]c12 | -26.5% | -11.8 | 158.7% | -26.2% | -1.0% | -9.9% | .
CCN(CC)S(=O)(=O)c1ccc(C(=O)Nc2nnc(NC(=S)Nc3ccccc3)s2)cc1 | 7.3% | -58.8* | 13.1% | 7.3% | -8.1% | -4.9% | 5.9%
COc1cc2nc(Nc3ccc(C)c(Cl)c3)nc(N)c2cc1OC | -15.6% | -59.8* | 18.4% | -17.3%[57.1 µM] | 0.1% | -25.8% | 4.0%
COc1ccc(C2CC(=O)N3CN(c4ccc(C)c(Cl)c4)CSC3=C2C#N)cc1OC (stereo unspecified) | 38.8% | -61.0* | 0.3% | -10.2% | -33.6% | -8.8% | -0.2%
CC1CCCCC12NC(=O)N(CC(=O)Nc1sc3c(c1C(N)=O)CCC3)C2=O (stereo unspecified) | 31.6µM* | -60.4* | ? | ? | -37.1% | 17.8µM* | 0.1%
CCOc1ccc(CCNS(=O)(=O)c2cn(C)cn2)cc1OCC | 11.9% | -25.6 | ? | 2.8% | ? | -4.2% | 0.3%

Screens: PubChem BioAssay, National Center for Advancing Translational Sciences (NCATS)
